Results published in PubChem BioAssay (EPA / NIEHS).
Inconclusive results are not listed. The source made the active and inactive calls. The calls were made as follows, unless noted: active = hit-call score of the fitted dose curve at least 0.9, where 1 is the maximum; inconclusive = response in the unintended direction; inactive = score below 0.9.

Legend:
[1] = read-out: Cytochrome P450 2C19 (Homo sapiens) (UniProt P33261); assay: CLD_CYP2C19_48hr: CellzDirect (CLD) Gene Expression Assay for xenobiotic metabolism (CYP2C19) at 48 hours (AID 2283700);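 also: fitted upward so actives raise CYP2C19 mRNA above the 0.2% DMSO vehicle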
How it was run: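 CYP2C19 mRNA induction read by chemiluminescent quantitative nuclease protection assay after 48 h, with fresh compound added daily for two days to cultured human liver hepatocytes. Activity fitted upward against 0.2% DMSO vehicle.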

[2] = read-out: Broad substrate specificity ATP-binding cassette transporter ABCG2 (Homo sapiens) (UniProt Q9UNQ0); assay: CLD_ABCG2_48hr: CellzDirect (CLD) Gene Expression Assay for ABC Transporter (ABCG2) at 48 hours (AID 2283704);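 as to AC50: potency for induction of ABCG2 mRNA above the DMSO baseline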
How it was run: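 ABCG2 transcript measured at 48 h by quantitative nuclease protection (chemiluminescent) and fitted for increase relative to 0.2% DMSO. Hepatocyte cultures from separate donors got fresh compound daily over two days; morphology annotated cytotoxicity.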

[3] = read-out: Glyceraldehyde-3-phosphate dehydrogenase (Homo sapiens) (UniProt P04406); assay: CLD_GAPDH_48hr: CellzDirect (CLD) Gene Expression Assay for Baseline Control (Glyceraldehyde 3-phosphate dehydrogenase) at 48 hours (AID 2283706);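 also: active means higher GAPDH mRNA than DMSO vehicle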
How it was run: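 GAPDH baseline-control readout: qNPA chemiluminescent mRNA quantitation in human liver primary cells 48 h after daily dosing on two consecutive days, vehicle 0.2% DMSO; gain of signal fitted against DMSO, cytotoxicity flagged by phase-contrast morphology.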

[4] = read-out: alkyl and aryl transferase (GSTA2), GSTA2 (gene 2939); assay: CLD_GSTA2_48hr: CellzDirect (CLD) Gene Expression Assay for alkyl and aryl transferase (GSTA2) at 48 hours (AID 2283708);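 also: active means mRNA induction above DMSO vehicle baseline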
How it was run: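 GSTA2 mRNA quantified by qNPA chemiluminescence in human primary hepatocyte lysates after 48 h of daily fresh chemical dosing. Increases fitted against 0.2% DMSO vehicle baseline; cytotoxicity from morphology annotated yes/no.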

[5] = read-out: glucuronosyltransferase (UGT1A1), UGT1A1 (gene 54658); assay: CLD_UGT1A1_48hr: CellzDirect (CLD) Gene Expression Assay for glucuronosyltransferase (UGT1A1) at 48 hours (AID 2283709);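 also: actives increase expression relative to DMSO so potency refers to induction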
How it was run: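 Quantitative nuclease protection assay (chemiluminescent) for UGT1A1 mRNA at 48 h in human hepatocyte cultures from two donors, redosed daily with fresh solutions. Induction fitted relative to 0.2% DMSO; phase-contrast morphology annotated cytotoxicity.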

[6] = read-out: HMG-CoA synthase (HMGCS2), HMGCS2 (gene 3158); assay: CLD_HMGCS2_48hr: CellzDirect (CLD) Gene Expression Assay for HMG-CoA synthase (HMGCS2) at 48 hours (AID 2283711)
How it was run: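 mRNA induction read by qNPA chemiluminescence, 48 h after dosing. Cultured primary human liver cells (two donor preparations) received fresh compound daily over two days against 0.2% DMSO vehicle; morphology-based cytotoxicity noted alongside.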

[7] = STM_H9_OrnithineISnorm_perc: Stemina devTOX quickPredict H9 human embryonic stem cell (hESC)-based Assay for Ornithine (ORN) Metabolite Biomarker, Normalized (AID 2283712; active = hit-call score of the fitted dose curve at least 0.9, where 1 is the maximum; inactive = score below 0.9;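 also: ornithine released into spent medium during last day measured by mass spectrometry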)
How it was run: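 Ornithine secreted by H9 hESCs after 72h compound treatment (daily media/compound renewal) was quantified in final-day media by UPLC-HRMS. Values are isotope-standard-normalized, expressed relative to 0.1% DMSO, fitted in positive direction.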

[8] = read-out: organic anion transporter (SLCO1B1), SLCO1B1 (gene 10599); assay: CLD_SLCO1B1_48hr: CellzDirect (CLD) Gene Expression Assay for organic anion transporter (SLCO1B1) at 48 hours (AID 2283707)
How it was run: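 SLCO1B1 transcript quantified by qNPA with chemiluminescent readout after 48 h of once-daily chemical exposure. Cultured human primary hepatocytes came from two donors, with 0.2% DMSO vehicle; positive-direction fitting against DMSO, cytotoxicity flagged by morphology.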

[9] = read-out: xenobiotic metabolism (CYP1A2), CYP1A2 (gene 1544); assay: CLD_CYP1A2_48hr: CellzDirect (CLD) Gene Expression Assay for xenobiotic metabolism (CYP1A2) at 48 hours (AID 2283703)
How it was run: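 Cytotoxicity was flagged yes/no from morphology, while CYP1A2 transcript induction was detected by qNPA chemiluminescence after a 48-hour exposure. Human primary hepatocyte cultures from separate donors received fresh dosing solutions daily over two days, with 0.2% DMSO as vehicle and baseline.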

[10] = read-out: xenobiotic metabolism (CYP1A1), CYP1A1 (gene 1543); assay: CLD_CYP1A1_48hr: CellzDirect (CLD) Gene Expression Assay for xenobiotic metabolism (CYP1A1) at 48 hours (AID 2283705)
How it was run: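 CYP1A1 transcript measured by quantitative nuclease protection (chemiluminescent) 48 h after two daily treatments of human hepatocyte cultures, versus 0.2% DMSO. Morphology-based cytotoxicity flags accompany data; two donor preparations used.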

Sequence of Broad substrate specificity ATP-binding cassette transporter ABCG2 (Homo sapiens) (Q9UNQ0 whole entry, looked up): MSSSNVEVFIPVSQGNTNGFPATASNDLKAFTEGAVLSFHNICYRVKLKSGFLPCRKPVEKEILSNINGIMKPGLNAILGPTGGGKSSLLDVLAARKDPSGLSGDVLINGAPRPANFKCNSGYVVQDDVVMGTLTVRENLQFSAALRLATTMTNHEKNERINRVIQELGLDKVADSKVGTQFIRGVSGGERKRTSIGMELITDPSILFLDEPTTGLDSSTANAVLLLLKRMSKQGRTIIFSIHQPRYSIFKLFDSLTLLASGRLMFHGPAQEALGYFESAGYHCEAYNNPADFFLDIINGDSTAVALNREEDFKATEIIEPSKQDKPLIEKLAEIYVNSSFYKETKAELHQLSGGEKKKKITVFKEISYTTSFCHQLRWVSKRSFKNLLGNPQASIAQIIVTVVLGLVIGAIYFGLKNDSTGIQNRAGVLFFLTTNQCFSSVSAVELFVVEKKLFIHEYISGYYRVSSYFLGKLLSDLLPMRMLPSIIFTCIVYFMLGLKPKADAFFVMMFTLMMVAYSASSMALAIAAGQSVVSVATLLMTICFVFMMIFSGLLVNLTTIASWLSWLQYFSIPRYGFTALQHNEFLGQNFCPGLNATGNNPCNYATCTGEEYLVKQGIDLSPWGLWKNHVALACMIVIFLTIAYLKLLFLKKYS
Sequence of Glyceraldehyde-3-phosphate dehydrogenase (Homo sapiens) (P04406 whole entry, looked up): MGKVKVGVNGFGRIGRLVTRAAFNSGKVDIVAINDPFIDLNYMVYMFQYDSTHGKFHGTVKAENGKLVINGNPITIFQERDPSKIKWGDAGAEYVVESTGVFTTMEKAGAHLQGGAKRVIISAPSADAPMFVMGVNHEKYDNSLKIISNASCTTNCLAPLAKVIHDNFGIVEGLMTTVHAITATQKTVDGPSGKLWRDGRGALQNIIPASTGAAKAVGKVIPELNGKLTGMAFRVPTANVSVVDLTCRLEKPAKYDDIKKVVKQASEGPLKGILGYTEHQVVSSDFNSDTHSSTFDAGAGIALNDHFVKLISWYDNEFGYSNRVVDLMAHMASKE
Sequence of Cytochrome P450 2C19 (Homo sapiens) (P33261 whole entry, looked up): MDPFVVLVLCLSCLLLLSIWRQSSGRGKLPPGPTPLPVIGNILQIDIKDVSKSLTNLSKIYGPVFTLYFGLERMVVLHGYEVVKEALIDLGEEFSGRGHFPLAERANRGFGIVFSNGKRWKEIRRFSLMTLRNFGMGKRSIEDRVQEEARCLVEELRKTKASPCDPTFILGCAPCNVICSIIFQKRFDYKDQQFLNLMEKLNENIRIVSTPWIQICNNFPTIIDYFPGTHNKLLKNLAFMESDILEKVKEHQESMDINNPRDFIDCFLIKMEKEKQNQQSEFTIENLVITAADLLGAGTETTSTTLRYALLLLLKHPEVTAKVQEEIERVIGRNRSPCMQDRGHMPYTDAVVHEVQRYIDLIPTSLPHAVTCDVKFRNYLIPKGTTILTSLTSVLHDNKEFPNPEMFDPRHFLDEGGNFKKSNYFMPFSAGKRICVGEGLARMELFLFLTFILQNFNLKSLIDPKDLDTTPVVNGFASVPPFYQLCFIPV

With N#CN the outcome [1] was “inactive”, the outcome [2] was “inactive” and the outcome [3] was “inactive”. The outcome [4] was “inactive” and the outcome [5] was “inactive”.
In the case of CNC(=O)CSP(=S)(OC)OC, the outcome [1] is reported as “inactive”, the outcome [2] is reported as “inactive” and the outcome [5] is reported as “inactive”. For the same compound, the outcome [6] was “inactive”.
In the case of CC(C)(C)C(O)C(Oc1ccc(Cl)cc1)n1cncn1 (configuration not stated), the outcome [1] is reported as “inactive”, the outcome [2] is reported as “inactive” and the outcome [4] is reported as “inactive”. For the same compound, the AC50 [5] was 2.43 µM (active), the outcome [6] was “inactive” and the outcome [7] was “inactive”.
In the case of O=S1OCC2C(CO1)C1(Cl)C(Cl)=C(Cl)C2(Cl)C1(Cl)Cl (configuration not stated), the outcome [1] is reported as “inactive”, the outcome [2] is reported as “inactive” and the outcome [5] is reported as “inactive”. For the same compound, the AC50 [7] was 36.1 µM (active).
In the case of CNC(=O)Oc1ccccc1OC(C)C, the outcome [1] is reported as “inactive”, the outcome [3] is reported as “inactive” and the outcome [5] is reported as “inactive”.
With O=C(NC(=O)c1c(F)cccc1F)Nc1ccc(OC(F)(F)C(F)OC(F)(F)F)c(Cl)c1 (configuration not stated) the outcome [1] was “inactive”, the outcome [2] was “inactive” and the outcome [3] was “inactive”. For the same compound, the outcome [8] was “inactive”, the outcome [5] was “inactive” and the outcome [6] was “inactive”. The outcome [7] was “inactive”.
For C[C@H]1[C@H](c2ccc(Cl)cc2)SC(=O)N1C(=O)NC1CCCCC1, the outcome [1] was “inactive”, the AC50 [2] was 34.8 µM (active) and the AC50 [4] was 34.4 µM (active). The outcome [5] was “inactive”.
With COC(=O)c1ccccc1S(=O)(=O)NC(=O)Nc1nc(C)nc(OC)n1 the outcome [1] was “inactive”, the outcome [2] was “inactive” and the outcome [3] was “inactive”. For the same compound, the outcome [4] was “inactive” and the outcome [5] was “inactive”.
With O=C(Nc1ccccc1)Nc1cnns1 the outcome [1] was “inactive”, the outcome [2] was “inactive” and the outcome [4] was “inactive”. The AC50 [5] was 9.87 µM (active) and the outcome [7] was “inactive”.
With CC(C)OC(=O)Nc1cccc(Cl)c1 the outcome [1] was “inactive”, the outcome [3] was “inactive” and the outcome [8] was “inactive”. The outcome [4] was “inactive”, the AC50 [5] was 12.8 µM (active) and the outcome [7] was “inactive”.
In the case of N#Cc1c(Cl)c(Cl)c(Cl)c(C#N)c1Cl, the outcome [1] is reported as “inactive”, the outcome [2] is reported as “inactive” and the outcome [3] is reported as “inactive”. For the same compound, the outcome [4] was “inactive”.
For O=C1c2ccccc2C(=O)N1SC(Cl)(Cl)Cl, the outcome [1] was “inactive”, the outcome [2] was “inactive” and the outcome [3] was “inactive”. For the same compound, the outcome [8] was “inactive”, the outcome [4] was “inactive” and the outcome [5] was “inactive”.
For CNC(=O)/C=C(\C)OP(=O)(OC)OC, the outcome [1] was “inactive”, the outcome [9] was “inactive” and the outcome [2] was “inactive”. The outcome [3] was “inactive”, the outcome [8] was “inactive” and the outcome [4] was “inactive”. The outcome [5] was “inactive” and the outcome [6] was “inactive”.
With O=C(O)CCCOc1ccc(Cl)cc1Cl the outcome [1] was “inactive”, the outcome [2] was “inactive” and the outcome [5] was “inactive”. For the same compound, the outcome [6] was “inactive”.
For O=C(O)C(F)(F)C(F)(F)C(F)(F)C(F)(F)C(F)(F)C(F)(F)C(F)(F)F, the outcome [1] was “inactive”, the outcome [2] was “inactive” and the outcome [3] was “inactive”. The outcome [8] was “inactive”, the outcome [4] was “inactive” and the outcome [5] was “inactive”. For the same compound, the AC50 [6] was 35.5 µM (active) and the outcome [7] was “inactive”.
In the case of COP(=O)(OC)OC=C(Cl)Cl, the outcome [1] is reported as “inactive”, the outcome [2] is reported as “inactive” and the outcome [3] is reported as “inactive”. The outcome [8] was “inactive”, the outcome [4] was “inactive” and the outcome [5] was “inactive”.
For Oc1cc(Cl)ccc1Oc1ccc(Cl)cc1Cl, the outcome [1] was “inactive”, the outcome [2] was “inactive” and the outcome [3] was “inactive”. For the same compound, the outcome [8] was “inactive”, the outcome [4] was “inactive” and the outcome [5] was “inactive”. For the same compound, the AC50 [6] was 0.0058 µM (active) and the AC50 [7] was 86.3 µM (active).
With CCN(CC)C(=O)SCc1ccc(Cl)cc1 the outcome [1] was “inactive”, the outcome [4] was “inactive” and the AC50 [5] was 20 µM (active).
For Cc1cc(C)nc(NC(=O)NS(=O)(=O)c2ccccc2C(=O)OC2COC2)n1, the outcome [1] was “inactive”, the outcome [2] was “inactive” and the outcome [3] was “inactive”. For the same compound, the outcome [5] was “inactive” and the outcome [6] was “inactive”.
With CCC(C)Nc1c([N+](=O)[O-])cc(C(C)(C)C)cc1[N+](=O)[O-] (configuration not stated) the outcome [1] was “inactive”, the outcome [2] was “inactive” and the AC50 [4] was 4.11 µM (active). The AC50 [5] was 2.8 µM (active) and the outcome [7] was “inactive”.
With Cc1[nH]c(=O)n(C(C)(C)C)c(=O)c1Cl the outcome [1] was “inactive”, the outcome [9] was “inactive” and the outcome [4] was “inactive”. For the same compound, the outcome [5] was “inactive” and the outcome [7] was “inactive”.
With COC(=O)c1ccccc1CS(=O)(=O)NC(=O)Nc1nc(OC)cc(OC)n1 the outcome [1] was “inactive”, the outcome [2] was “inactive” and the outcome [3] was “inactive”. The outcome [8] was “inactive”, the outcome [4] was “inactive” and the outcome [5] was “inactive”.
For C#CCN1C(=O)COc2cc(F)c(N3C(=O)C4=C(CCCC4)C3=O)cc21, the outcome [1] was “inactive”, the outcome [2] was “inactive” and the outcome [4] was “inactive”. The outcome [5] was “inactive” and the AC50 [7] was 84.1 µM (active).
In the case of O=C(O)COc1ccc(Cl)cc1Cl, the outcome [1] is reported as “inactive”, the outcome [2] is reported as “inactive” and the outcome [3] is reported as “inactive”. The outcome [8] was “inactive”, the outcome [5] was “inactive” and the outcome [6] was “inactive”.
In the case of CC[C@H](C)[C@H]1O[C@]2(C=C[C@@H]1C)C[C@@H]1C[C@@H](C/C=C(\C)[C@@H](O[C@H]3C[C@H](OC)[C@@H](O[C@H]4C[C@H](OC)[C@@H](O)[C@H](C)O4)[C@H](C)O3)[C@@H](C)/C=C/C=C3\CO[C@@H]4[C@H](O)C(C)=C[C@@H](C(=O)O1)[C@]34O)O2 (tested in a mixture with another compound), the outcome [1] is reported as “inactive”, the AC50 [2] is reported as 3.14 µM (active) and the outcome [3] is reported as “inactive”. For the same compound, the outcome [4] was “inactive”.
For Oc1ccc(Cl)cc1Cc1ccccc1, the outcome [1] was “inactive”, the outcome [2] was “inactive” and the outcome [3] was “inactive”. The outcome [8] was “inactive”, the outcome [4] was “inactive” and the outcome [5] was “inactive”. For the same compound, the outcome [6] was “inactive” and the outcome [7] was “inactive”.
In the case of CC(C)N(C(=O)COc1nnc(C(F)(F)F)s1)c1ccc(F)cc1, the outcome [2] is reported as “inactive”, the outcome [3] is reported as “inactive” and the outcome [4] is reported as “inactive”. For the same compound, the outcome [5] was “inactive”.
In the case of COc1cc(OC)nc(NC(=O)NS(=O)(=O)c2cc(NC=O)ccc2C(=O)N(C)C)n1, the outcome [2] is reported as “inactive”, the outcome [10] is reported as “inactive” and the outcome [3] is reported as “inactive”. The outcome [8] was “inactive”, the outcome [4] was “inactive” and the outcome [5] was “inactive”.
In the case of COP(=S)(OC)Oc1ccc(SC)c(C)c1, the AC50 [10] is reported as 33.4 µM (active) and the outcome [5] is reported as “inactive”.
